Measurements published in the supplement of paper PMC8728848.
The entries come from a sample that favours the strongest signals as a whole.

Columns and labels:
Test in all cases: glycan array binding signal (z-score within array); higher = stronger binding
Details in all cases: glycan notation: IUPAC condensed, linker removed
[1] = target: Fuc(a1-2)Gal(b1-3)GlcNAc(b1-3)[Gal(b1-4)GlcNAc(b1-6)]Gal(b1-4)Glc
Procedure, shortened: (§1)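 The binding signal is a Z-score computed within each array. Data were drawn from 3228 arrays in the Consortium for Functional Glycomics database, restricted to those with a known protein sequence. Scores were averaged over arrays of the same protein sequence at different concentrations or buffers, and over linkers, and negative values can be taken as non-binding.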

[2] = target: Fuc(a1-2)Gal(b1-4)[Fuc(a1-3)]GlcNAc
Procedure, shortened: as §1

[3] = target: Fuc(a1-2)[Gal(a1-3)]Gal(b1-4)GlcNAc(b1-2)Man(a1-3)[Fuc(a1-2)[Gal(a1-3)]Gal(b1-4)GlcNAc(b1-2)Man(a1-6)]Man(b1-4)GlcNAc(b1-4)GlcNAc
Procedure, shortened: as §1

[4] = target: Fuc(a1-2)[Gal(a1-3)]Gal(b1-4)GlcNAc(b1-2)Man(a1-3)[Fuc(a1-2)[Gal(a1-3)]Gal(b1-4)GlcNAc(b1-2)Man(a1-6)]Man(b1-4)GlcNAc(b1-4)[Fuc(a1-6)]GlcNAc
Procedure, shortened: as §1

[5] = target: Fuc(a1-2)[Gal(a1-3)]Gal(b1-4)[Fuc(a1-3)]Glc
Procedure, shortened: as §1

[6] = target: Fuc(a1-2)[GalNAc(a1-3)]Gal(b1-4)GlcNAc(b1-2)Man(a1-3)[Fuc(a1-2)[GalNAc(a1-3)]Gal(b1-4)GlcNAc(b1-2)Man(a1-6)]Man(b1-4)GlcNAc(b1-4)GlcNAc
Procedure, shortened: as §1

[7] = target: Fuc(a1-2)[GalNAc(a1-3)]Gal(b1-4)GlcNAc(b1-3)Gal(b1-4)GlcNAc
Procedure, shortened: as §1

[8] = target: Fuc(a1-2)[GalNAc(a1-3)]Gal(b1-4)GlcNAc(b1-3)Gal(b1-4)GlcNAc(b1-3)Gal(b1-4)GlcNAc
Procedure, shortened: as §1

Gal(b1-3)GlcNAc = target: Gal(b1-3)GlcNAc
Procedure, shortened: as §1

[9] = target: Gal(b1-3)GlcNAc(b1-3)Gal(b1-4)Glc
Procedure, shortened: as §1

[10] = target: Gal(b1-3)[Neu5Ac(b2-6)]GalNAc
Procedure, shortened: as §1

[11] = target: Gal(b1-4)GlcNAc(b1-3)Gal(b1-4)Glc
Procedure, shortened: as §1

[12] = target: Gal(b1-4)GlcNAc(b1-3)Gal(b1-4)GlcNAc(b1-3)Gal(b1-4)GlcNAc
Procedure, shortened: as §1

[13] = target: GalNAc(a1-3)GalNAc(a1-3)Gal(a1-4)Gal(b1-4)GlcNAc
Procedure, shortened: as §1

[14] = target: GalNAc(b1-3)Gal(a1-6)Gal(b1-4)Glc
Procedure, shortened: as §1

[15] = target: GlcNAc(a1-4)Gal(b1-4)GlcNAc(b1-3)Gal(b1-4)GlcNAc(b1-3)Gal(b1-4)GlcNAc
Procedure, shortened: as §1

[16] = target: GlcNAc(a1-6)Gal(b1-4)GlcNAc
Procedure, shortened: as §1

GlcNAc(b1-3)Gal = target: GlcNAc(b1-3)Gal
Procedure, shortened: as §1

Kdn(a2-3)Gal(b1-3)GlcNAc = target: Kdn(a2-3)Gal(b1-3)GlcNAc
Procedure, shortened: as §1

Man(b1-4)GlcNAc = target: Man(b1-4)GlcNAc
Procedure, shortened: as §1

[17] = target: Neu5Ac(a2-3)Gal(b1-3)[Fuc(a1-4)]GlcNAc(b1-3)Gal(b1-3)[Fuc(a1-4)]GlcNAc
Procedure, shortened: as §1

Neu5Ac(a2-3)Gal(b1-4)Glc = target: Neu5Ac(a2-3)Gal(b1-4)Glc
Procedure, shortened: as §1

[18] = target: Neu5Ac(a2-3)Gal(b1-4)GlcNAc(b1-3)Gal(b1-4)GlcNAc
Procedure, shortened: as §1

[19] = target: Neu5Ac(a2-3)Gal(b1-4)GlcNAc(b1-3)GalNAc
Procedure, shortened: as §1

[20] = target: Neu5Ac(a2-3)[Neu5Ac(a2-6)]GalNAc
Procedure, shortened: as §1

Neu5Ac(a2-6)Gal(b1-4)Glc = target: Neu5Ac(a2-6)Gal(b1-4)Glc
Procedure, shortened: as §1

[21] = target: Neu5Ac(a2-6)Gal(b1-4)GlcNAc(b1-3)Gal(b1-4)GlcNAc(b1-3)Gal(b1-4)GlcNAc
Procedure, shortened: as §1

[22] = target: Neu5Ac(a2-6)Gal(b1-4)GlcNAc(b1-3)Gal(b1-4)[Fuc(a1-3)]GlcNAc(b1-3)Gal(b1-4)[Fuc(a1-3)]GlcNAc
Procedure, shortened: as §1

Neu5Ac(a2-6)GalNAc = target: Neu5Ac(a2-6)GalNAc
Procedure, shortened: as §1

[23] = target: Neu5Gc(b2-6)Gal(b1-4)GlcNAc
Procedure, shortened: as §1

B1: Gal 3 (Canis lupus) (protein)
chain: MADSFSLNDALSGSGNPNPQGWPGPWGNQPAGAGGYPGASYPGAYPGQAPPGGYPGQAPPGGYPGQAPPGGYPGQAPPGGYPGQAPPGGYPGQAPPGTYPGPTAPAYPGPTAPGTQPGQPSGPGAYPPPGQPSAPGAYPAAGPFGIPAGPLTVPYDLPLPGGVKPRMLITILGTVRPSANRLALDFKRGNDVAFHFNPRFNEDNKRVIVCNTKLDNIWGKEERQAAFPFESGKPFKIQVLVESDHFKVAVNDAHLLQYNHRMKNLPEISKLGISGDIDLTSASYAMI
glycan array binding signal (z-score) [1]: -0.147 | glycan array binding signal (z-score) [2]: -0.259 | glycan array binding signal (z-score) [3]: 7.41 | glycan array binding signal (z-score) [4]: 4.22 | glycan array binding signal (z-score) [5]: -0.118 | glycan array binding signal (z-score) [6]: 7.54 | glycan array binding signal (z-score) [7]: 5.05 | glycan array binding signal (z-score) [8]: 5.42 | glycan array binding signal (z-score) (Gal(b1-3)GlcNAc): -0.231 | glycan array binding signal (z-score) [9]: -0.074 | glycan array binding signal (z-score) [10]: -0.259 | glycan array binding signal (z-score) [11]: 0.512 | glycan array binding signal (z-score) [12]: 5.09 | glycan array binding signal (z-score) [13]: -0.258 | glycan array binding signal (z-score) [14]: -0.254 | glycan array binding signal (z-score) [15]: 3.48 | glycan array binding signal (z-score) [16]: -0.252 | glycan array binding signal (z-score) (GlcNAc(b1-3)Gal): -0.264 | glycan array binding signal (z-score) (Kdn(a2-3)Gal(b1-3)GlcNAc): -0.149 | glycan array binding signal (z-score) (Man(b1-4)GlcNAc): -0.261 | glycan array binding signal (z-score) [17]: -0.23 | glycan array binding signal (z-score) (Neu5Ac(a2-3)Gal(b1-4)Glc): -0.247 | glycan array binding signal (z-score) [18]: 0.679 | glycan array binding signal (z-score) [19]: -0.205 | glycan array binding signal (z-score) [20]: -0.261 | glycan array binding signal (z-score) (Neu5Ac(a2-6)Gal(b1-4)Glc): -0.246 | glycan array binding signal (z-score) [21]: 5.91 | glycan array binding signal (z-score) [22]: -0.23 | glycan array binding signal (z-score) (Neu5Ac(a2-6)GalNAc): -0.257 | glycan array binding signal (z-score) [23]: -0.25
